Experimental findings from PubChem BioAssay (NCI) are described below.

Test systems include DU-145 prostate; K-562 leukemia; MALME-3M melanoma; MDA-MB-231 breast; RXF 393 renal; SF-268 CNS; SF-295 CNS; SF-539 CNS; UACC-257 melanoma; M14 melanoma; HCT-15 colon; HT29 colon; SNB-75 CNS; SNB-19 CNS; U251 CNS; PC-3 prostate; SK-MEL-5 melanoma; UACC-62 melanoma; LOX IMVI melanoma; SK-MEL-28 melanoma.
Common to all, as to test: NCI-60 one-dose screen, 48 h (100 = growth as untreated, 0 = no growth, -100 = all killed)
What all share (details): 10 µM unless noted

This is part of a sample that, as a whole, favours compounds with a hit. Of some 83,000 tested, about 20% had one in any assay.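 In brief: 96-well plates, 48 h treatment, single concentration, percent growth endpoint.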 Unmarked numbers belong to inactive results. Active and inactive are the calls of the source. How the source made its calls: active means growth percent below 10; inactive means the rest.

For `CN(C)CC(=O)Nc1ccc2ncnc(Nc3ccc(Oc4cccc(C(F)(F)F)c4)c(Cl)c3)c2c1`, the growth was 48.2% with DU-145 prostate; 3.41% (active) in the assay on K-562 leukemia; 69.7% with MALME-3M melanoma; 49.1% in the assay with MDA-MB-231 breast; 50.6% with RXF 393 renal; 61.3% in the assay on SF-268 CNS. The growth with SF-295 CNS is 90.3%; with SF-539 CNS it was 90.8%; with UACC-257 melanoma it was 85.6%; with M14 melanoma it was 59.5%; in the assay with HCT-15 colon, 1.59% (active); with HT29 colon, 2.56% (active). In addition, the growth is 87.2% in the assay with SNB-75 CNS; 70.3% with SNB-19 CNS; 36.2% with U251 CNS; 61.7% in the assay with PC-3 prostate; 66.5% in the assay on SK-MEL-5 melanoma; 88.2% in the assay with UACC-62 melanoma. Further, the growth was -93% (active) in the assay with LOX IMVI melanoma and 78% with SK-MEL-28 melanoma.

Regarding `C=C(C)[C@@H]1CC[C@]2(C(=O)N3CCN(C)CC3)CC[C@]3(C)[C@H](CC[C@@H]4[C@@]5(C)CC(=C/c6ccncc6)/C(=N/O)C(C)(C)[C@@H]5CC[C@]43C)[C@@H]12`, the growth in the assay with DU-145 prostate was 77.1%; with K-562 leukemia, 34.4%; in the assay on MALME-3M melanoma it was 87.4%; with MDA-MB-231 breast it was 65.7%; in the assay on RXF 393 renal, 71.9%; in the assay with SF-268 CNS, 63%. Further, the growth is 91.6% with SF-295 CNS; 83.6% in the assay with SF-539 CNS; 85.8% in the assay on UACC-257 melanoma; 94.5% with M14 melanoma; 65.5% with HCT-15 colon; 41.1% in the assay on HT29 colon. The growth in the assay with SNB-75 CNS is 66.1%; in the assay with SNB-19 CNS, 79.7%; in the assay with U251 CNS, 70.2%; with PC-3 prostate, 44.8%; in the assay with SK-MEL-5 melanoma it was 59.9%; in the assay with UACC-62 melanoma, 78.5%. Moreover, the values for the growth in the assay with LOX IMVI melanoma and in the assay on SK-MEL-28 melanoma were 86% and 96.4%, respectively.

Take `CCCCCCCCCCCCCCCCCCOc1ccccc1CC(=O)OCC[N+]1(C)CCCC1`: the growth is 45.4% in the assay with DU-145 prostate; 27% with K-562 leukemia; 31% with MALME-3M melanoma; 4.95% (active) in the assay with MDA-MB-231 breast; -26.3% (active) in the assay on RXF 393 renal; 20.7% in the assay with SF-268 CNS. In addition, the growth in the assay with SF-295 CNS is 58%; with SF-539 CNS, 40.2%; in the assay with UACC-257 melanoma, 75.3%; with M14 melanoma it was 20.7%; in the assay with HCT-15 colon, 68.1%; with HT29 colon, 12.4%. Besides, the growth is 7.26% (active) in the assay with SNB-75 CNS; 31.1% with SNB-19 CNS; 7.62% (active) in the assay with U251 CNS; 21.8% in the assay with PC-3 prostate; 1.15% (active) in the assay with SK-MEL-5 melanoma; 23.3% in the assay on UACC-62 melanoma. Moreover, the growth was -94.4% (active) in the assay with LOX IMVI melanoma and 49.7% with SK-MEL-28 melanoma.

With `C#COc1cccc(Nc2ncnc3ncc(NC(=O)CCl)cc23)c1`, the growth with DU-145 prostate is 8.37% [6.25 µM] (active); in the assay with K-562 leukemia, 15.3% [6.25 µM]; with MALME-3M melanoma, 37.1% [6.25 µM]; with MDA-MB-231 breast, -4.91% [6.25 µM] (active); with RXF 393 renal it was -12.9% [6.25 µM] (active); with SF-268 CNS, -6.57% [6.25 µM] (active). Also, the growth with SF-295 CNS is 33.5% [6.25 µM]; in the assay on SF-539 CNS, 0.882% [6.25 µM] (active); with UACC-257 melanoma it was 59.4% [6.25 µM]; with M14 melanoma, 35.8% [6.25 µM]; with HCT-15 colon, -30.3% [6.25 µM] (active); with HT29 colon it was -65.2% [6.25 µM] (active). For the same molecule, the growth in the assay with SNB-75 CNS was 49.5% [6.25 µM]; in the assay on SNB-19 CNS it was 20% [6.25 µM]; in the assay with U251 CNS, -73.3% [6.25 µM] (active); in the assay with PC-3 prostate it was 20.6% [6.25 µM]; in the assay with SK-MEL-5 melanoma, 47.1% [6.25 µM]; in the assay on UACC-62 melanoma it was 27.2% [6.25 µM]. Further, the growth with LOX IMVI melanoma was -94.2% [6.25 µM] (active); in the assay on SK-MEL-28 melanoma it was 55.4% [6.25 µM].

On to `COC(=O)c1c2c(c(C)[n+]([O-])c1C)C(=O)C=C(NCc1ccc(Br)cc1)C2=O`, for which the growth in the assay on DU-145 prostate is -87.7% (active); with K-562 leukemia it was 2.51% (active); in the assay with MALME-3M melanoma, -97.9% (active); with MDA-MB-231 breast, -4.67% (active); in the assay on RXF 393 renal, -46.1% (active); in the assay with SF-268 CNS, -43.7% (active). For the same molecule, the growth in the assay with SF-295 CNS was -97.9% (active); in the assay on SF-539 CNS, -86.8% (active); in the assay on UACC-257 melanoma, -80.6% (active); in the assay with M14 melanoma, -83.9% (active); in the assay on HCT-15 colon, -63% (active); with HT29 colon, -5.46% (active). Also, the growth in the assay on SNB-75 CNS is -98.6% (active); in the assay on SNB-19 CNS, -87.2% (active); in the assay on U251 CNS, -41% (active); in the assay on PC-3 prostate, -11.1% (active); with SK-MEL-5 melanoma, -97.5% (active); in the assay on UACC-62 melanoma, -59.5% (active). The growth with LOX IMVI melanoma is -75.7% (active); in the assay with SK-MEL-28 melanoma, -39.6% (active).

Turning to `CC1Cc2c(Cl)ncnc2N(C)c2ccc(F)cc21` (stereo not given), the growth was 110% in the assay with DU-145 prostate; 99.5% in the assay on K-562 leukemia; 91.3% with MALME-3M melanoma; 98.9% in the assay on MDA-MB-231 breast; 104% in the assay on RXF 393 renal; 93.8% with SF-268 CNS. Besides, the growth with SF-295 CNS is 91.2%; with SF-539 CNS, 97.5%; with UACC-257 melanoma, 70.3%; in the assay with M14 melanoma it was 91.5%; in the assay with HCT-15 colon, 106%; in the assay on HT29 colon it was 90.6%. Besides, the growth in the assay on SNB-75 CNS was 59.8%; in the assay with SNB-19 CNS it was 104%; in the assay on U251 CNS it was 89.7%; in the assay on PC-3 prostate it was 87.5%; in the assay with SK-MEL-5 melanoma it was 76.9%; with UACC-62 melanoma, 99.6%. Besides, the results for the growth with LOX IMVI melanoma and with SK-MEL-28 melanoma were 92.3% and 86.5%, respectively.

Consider `Cn1ccnc1C(=O)C(=O)Nc1ccc(CC(=O)Nc2ccccc2)cc1`, for which the growth is 104% with DU-145 prostate; 111% in the assay on K-562 leukemia; 101% in the assay on MALME-3M melanoma; 109% in the assay on MDA-MB-231 breast; 102% in the assay with RXF 393 renal; 96.7% with SF-268 CNS. Further, the growth with SF-295 CNS is 106%; with SF-539 CNS, 99.4%; in the assay on UACC-257 melanoma it was 110%; with M14 melanoma it was 104%; in the assay on HCT-15 colon it was 96.9%; with HT29 colon, 107%. The growth in the assay on SNB-75 CNS was 92.2%; with SNB-19 CNS, 96.5%; in the assay on U251 CNS, 108%; in the assay with PC-3 prostate, 107%; in the assay with SK-MEL-5 melanoma it was 101%; in the assay with UACC-62 melanoma, 95.5%. Besides, the figures for the growth with LOX IMVI melanoma and with SK-MEL-28 melanoma were 100% and 107%, respectively.
